This note sets out measurements from PubChem BioAssay.

Where “and” joins values, the source holds several entries; their conditions need not be identical. Equal values may be shown once. Calls of active or inactive are those of the source.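 Rule for the calls, unless noted: active = z-score of at least 1.8 in each of two replicates, scored against plate mean and spread of sample wells; inactive = the rest.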

The nature of experiment [1]: P. berghei load reduction in hepatocytes – cell-based, HepG2, luciferase luminescence, HepG2 viability, primary screen (AID 624349; in the data active = parasite load remaining mostly below about 12%, no sharp cut-off; inactive = mostly above about 10%;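 note: 100% = mean of DMSO negative control wells on the same plate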). The note with it: P. berghei liver stage in HepG2, luciferase luminescence, concentration not given here; parasite load remaining: stronger effect = lower value; viability: measured here: HepG2 viability without parasites.
Experiment [2] in a line: Wnt pathway potentiators raising nuclear beta-catenin – imaging, WNT3A-conditioned medium, mouse C2C12, NPC library, primary screen (AID 1117326; in the data active = nuclear beta-catenin stimulation mostly above about 4.2%, no sharp cut-off; inactive = mostly below about 10%). The note with it: stronger effect = higher value.
A short description of experiment [3]: stimulators of insulin release from INS-1E, primary screen, cell-based, 5 mM glucose, NPC library (AID 1117329;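 active = compound raises insulin release from rat beta cells at 5 mM glucose, no numeric limit stated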). The following applies: rat INS-1E insulin secretion, at 10 µM, stronger effect = higher value.
Experiment [4] can be described thus: growth inhibition of GSK3B-pretreated HCT116 cells – cell-based, CellTiter-Glo, 0.2 to 20 µM (AID 1117336;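 active = compounds lowering colon cancer cell viability after pretreatment blocking the GSK3B kinase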). The note with it: HCT116 viability after GSK3B inhibitor, at 20 µM, stronger effect = higher value.
Experiment [5] can be described thus: inhibition of endothelial tube formation, primary screen, imaging, VEGF stimulated, CD31 staining, tube area, NPC library (AID 1117340;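 active = compound that reduces growth-factor-driven endothelial tube area in a mixed cell culture, no cutoff stated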). The following applies: VEGF-stimulated ADSC/ECFC co-culture, at 10 µM, stronger effect = higher value.
Experiment [6] in a line: GLP1 release stimulators, primary, NCI-H716, NPC library (AID 1117341;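 active = compound raises GLP1 secretion from the human gut endocrine cells, with no numeric limit stated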). The following applies: NCI-H716 cells, at 10 µM, stronger effect = higher value.
Experiment [7] can be described thus: HCT116 colon cancer cell growth inhibition, primary screen, CellTiter-Glo luminescence, NPC library (AID 1117342;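 active = compounds that lower survival of HCT116 colon cancer cells in the luminescence readout, no numeric limit stated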). The following applies: at 20 µM (top of the series).
Experiment [8] is described as follows: reduced SW480 viability measured with CellTiter-Glo, NPC library, primary (AID 1117343;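 active = compounds that lower viability of the colon cancer cells in the luminescence readout, with no numeric limit stated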). The note with it: CellTiter-Glo luminescence; at 20 µM (top of the series).
Experiment [9] in a line: NPC library primary testing for decreased DLD-1 cell viability via CellTiter-Glo (AID 1117346;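 active = compounds that lower survival of DLD-1 colon cancer cells in the luminescence readout, no cutoff given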). The following applies: DLD-1 viability, CellTiter-Glo luminescence; at 20 µM (top of the series). (In general: In ATP-based viability assays light output follows the ATP content of the culture.)
A short description of experiment [10]: viability loss with induced miR-34 in A549 – imaging, A549 dox-inducible miR-34, nuclei and caspase counts, primary screen (AID 1347080;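 active = compounds whose cell count with miR-34 switched on is under 0.7 times the count with it off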). The note with it: A549 miR-34 inducible, Hoechst nuclei count, 48 h.
The nature of experiment [11]: galactose survival enhancers in mitochondrial complex I cybrids – cell-based, galactose medium, ATP luminescence, primary screen (AID 1645843).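 Note: positive z means more ATP and so rescue of galactose-driven cybrid death.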 The following applies: complex I mutant cybrid cells, 72 h, stronger effect = higher value.
Experiment [12] in a line: MELAS cybrid and Rieske KO viability enhancers – cell-based, MELAS cybrids, Rieske KO mouse fibroblasts, CellTiter-Glo, primary screen (AID 1508586;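 active = mean z-score across replicates of 1.96 or higher in either the MELAS or the Rieske mutant cell line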;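 note: z relative to plate mean and SD of compound and empty wells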). The following applies: low glucose.
For experiment [13], the target named is NAD(+) hydrolase SARM1 (Homo sapiens) (UniProt Q6SZW1). Put plainly: blocking NAD cleavage by SARM1 SAM-TIR – cell lysate, NAD-Glo luminescence (AID 1508614;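 active = compound whose remaining NAD level is above about 45 nM, limit read from the data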;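 note: higher remaining NAD means stronger inhibition of SARM1 NADase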). The following applies: SAM-TIR HEK293T lysate NADase, at 1 µM, stronger effect = higher value.
Sequence of NAD(+) hydrolase SARM1 (Homo sapiens) (Q6SZW1 whole entry, looked up): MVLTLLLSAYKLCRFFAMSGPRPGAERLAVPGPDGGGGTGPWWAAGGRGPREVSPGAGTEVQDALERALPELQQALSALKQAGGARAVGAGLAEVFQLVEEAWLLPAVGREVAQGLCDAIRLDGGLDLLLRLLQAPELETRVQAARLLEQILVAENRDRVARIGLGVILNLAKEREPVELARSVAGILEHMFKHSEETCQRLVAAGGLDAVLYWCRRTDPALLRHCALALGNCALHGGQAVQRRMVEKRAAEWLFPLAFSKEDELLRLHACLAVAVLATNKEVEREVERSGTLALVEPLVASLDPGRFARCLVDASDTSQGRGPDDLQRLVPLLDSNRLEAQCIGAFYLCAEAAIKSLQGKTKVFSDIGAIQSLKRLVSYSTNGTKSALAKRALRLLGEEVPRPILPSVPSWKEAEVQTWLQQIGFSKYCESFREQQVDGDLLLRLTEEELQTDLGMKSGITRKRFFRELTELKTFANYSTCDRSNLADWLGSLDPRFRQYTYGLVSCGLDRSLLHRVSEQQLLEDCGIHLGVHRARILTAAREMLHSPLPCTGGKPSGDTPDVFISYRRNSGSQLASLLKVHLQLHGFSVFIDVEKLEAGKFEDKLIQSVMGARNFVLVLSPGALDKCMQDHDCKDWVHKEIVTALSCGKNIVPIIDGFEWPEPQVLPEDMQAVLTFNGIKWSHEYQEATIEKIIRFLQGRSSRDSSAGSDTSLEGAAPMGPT
Where [14] appears, read: measured here: relative caspase fold change +Dox/-Dox.
[15] abbreviates: measured here: total cells with miR-34 induction, stronger effect = lower value.
Setting [16] is: measured here: total cells without miR-34 induction.
[17] abbreviates: MELAS cybrid survival, CellTiter-Glo 48 h, stronger effect = higher value.
The mark [18] stands for this setting: Rieske KO mouse fibroblast survival, CellTiter-Glo 72 h.

With `CC[C@]1(O)CC[C@H]2[C@@H]3CCC4=CCCC[C@@H]4[C@H]3CC[C@@]21C`, the parasite load remaining in experiment [1] was 95.1% (inactive). The viability in experiment [1] amounted to 75.2%. Besides, the nuclear beta-catenin stimulation in [2] (at 10 µM) is 8.1% (inactive); in experiment [2] (stimulation, at 2 µM), 0.5%. In experiment [3], the insulin secretion stimulation is 1.8% (inactive). Also, the viability decrease in [4] is 70.7% (active). For the same molecule, in experiment [5], the tube area decrease was 66.4% (active). In addition, in experiment [6], the GLP1 secretion stimulation was 2.3% (inactive). Further, the inhibition of viability in [7] is 64.1% (active). Besides, the viability decrease (inhibition) was 97.8% (active) in [8] and 73% (active) in experiment [9].
Take `CN1C(=O)CN=C(c2ccccc2)c2cc([N+](=O)[O-])ccc21`: the parasite load remaining in [1] is 83.1% (inactive). Also, the viability in [1] came out at 68.8%. Moreover, the nuclear beta-catenin stimulation is 0.5% (inactive) in [2] (at 10 µM) and 0.9% in experiment [2] (stimulation, at 2 µM). For the same molecule, in experiment [3], the insulin secretion stimulation is -0.2% (inactive). Also, in experiment [4], the viability decrease is -4.25% (inactive). In experiment [5], the tube area decrease is -18.8% (inactive). In experiment [6], the GLP1 secretion stimulation is 3.3% (inactive). Further, in [7], the inhibition of viability was -16.9% (inactive). The viability decrease (inhibition) in [8] is 18.1% (inactive); in experiment [9], 1.05% (inactive). Moreover, the fold change is 0.947 (inactive) in [10] (stronger effect = lower value) and 1.19 in experiment [10] (setting [14]). Moreover, the cell count in [10] (setting [15]) came out at 9100; in experiment [10] (setting [16]) it was 9610. Further, in experiment [11], the z-score is 0.65 (inactive).
As to `Cc1cccc(C)c1NC(=O)CN1CCCC1=O`, the nuclear beta-catenin stimulation in experiment [2] (at 10 µM) was -1.9% (inactive); in experiment [2] (stimulation, at 2 µM), 0.9%. Also, the insulin secretion stimulation in experiment [3] is 1.6% (inactive). In addition, in [4], the viability decrease was 0.1% (inactive). The tube area decrease in experiment [5] is -2.5% (inactive). Besides, the GLP1 secretion stimulation in [6] is -2.4% (inactive). Also, the inhibition of viability in experiment [7] was 0.2% (inactive). For the same molecule, the results for the viability decrease (inhibition) in experiment [8] and in experiment [9] were 0.5% (inactive) and -10.5% (inactive), respectively. Besides, the fold change in experiment [10] (stronger effect = lower value) is 0.975 (inactive) and 0.928 (inactive); in experiment [10] (setting [14]), 1.2 and 0.724. Besides, the cell count was 10700 and 8710 in experiment [10] (setting [15]); 11000 and 9380 in [10] (setting [16]). Moreover, the z-score in [12] (setting [17]) is -0.209 (inactive); in experiment [12] (setting [18]) it was 0.685; in [11], 0.43 (inactive). The remaining NAD in [13] is 10 nM (inactive).
In the case of `c1ccc(C2CC2)c(OCC2=NCCN2)c1`, the parasite load remaining in experiment [1] is 45.2% (inactive). Besides, the viability in experiment [1] amounted to 96.5%. In addition, the nuclear beta-catenin stimulation in experiment [2] (at 10 µM) was 1.3% (inactive); in experiment [2] (stimulation, at 2 µM), 0.6%. Besides, the insulin secretion stimulation in experiment [3] was -0.5% (inactive). Moreover, the viability decrease in [4] was -54.5% (inactive). In addition, the tube area decrease in [5] is -3.7% (inactive). For the same molecule, the GLP1 secretion stimulation in experiment [6] was 10.4% (inactive). Further, the inhibition of viability in experiment [7] was 5.23% (inactive). Besides, the viability decrease (inhibition) is 7% (inactive) in experiment [8] and -2.1% (inactive) in experiment [9]. Moreover, the z-score in [12] (setting [17]) is -0.68 (inactive); in experiment [12] (setting [18]), -0.25; in [11], -0.075 (inactive) and 0.06 (inactive) and 0.195 (inactive).

For orientation: viability means a read-out of living cells in per cent, often relative to untreated cells.
